Results reported in PubChem BioAssay (NCATS).
“And” between values parts separate entries of the source, which are not always exact repeats. Identical values can stand only once. Inconclusive results are not listed. The source made the active and inactive calls. Unless noted, the call rests on the fitted dose curve; in most records, active means well fitted curve in the direction sought with a large enough effect; inconclusive means small, poorly fitted or top-dose-only effect, or another doubt; inactive means no such curve, though single readings can be large; an effect the other way counts as inactive or inconclusive.

What was measured:
[1] = AP1 Signaling Pathway (AID 357; active means well fitted curve in either direction with a large enough effect, not every such curve was filed as active; further: on the % scale 0 is the no-effect control and ±100 the full control effect); conditions: ME-180 AP-1-bla reporter, EGF-induced, beta-lactamase ratio, 5 h
Method in brief: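 ME-180 cells with beta-lactamase reporter under AP-1 response element, stimulated with EC50 EGF; compounds tested in titration series, 5 h at 37 °C. CCF4 substrate added 2.5 h at room temperature; 460/530 nm emission ratio gave %activity and AC50.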

[2] = target: Cytochrome P450 1A2 (Homo sapiens) (UniProt P05177); assay: p450-cyp1a2 (AID 410; calls by dose curve;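 further: -100% = full effect of reference inhibitor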)
Cytochrome P450 1A2 (Homo sapiens), sequence (P05177 whole entry, looked up): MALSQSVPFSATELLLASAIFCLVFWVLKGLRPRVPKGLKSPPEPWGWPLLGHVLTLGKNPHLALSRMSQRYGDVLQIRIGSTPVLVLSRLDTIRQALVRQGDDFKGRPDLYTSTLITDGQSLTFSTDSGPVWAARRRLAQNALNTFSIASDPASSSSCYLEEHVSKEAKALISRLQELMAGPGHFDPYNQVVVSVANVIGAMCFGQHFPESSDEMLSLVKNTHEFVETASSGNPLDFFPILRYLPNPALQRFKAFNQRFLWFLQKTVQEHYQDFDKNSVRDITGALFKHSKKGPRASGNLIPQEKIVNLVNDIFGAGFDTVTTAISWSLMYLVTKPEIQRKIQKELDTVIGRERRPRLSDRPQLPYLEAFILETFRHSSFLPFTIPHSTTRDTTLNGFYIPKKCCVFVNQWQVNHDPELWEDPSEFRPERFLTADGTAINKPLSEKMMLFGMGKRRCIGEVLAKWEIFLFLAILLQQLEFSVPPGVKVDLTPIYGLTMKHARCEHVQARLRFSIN
Method in brief: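 Human CYP1A2 (20nM) demethylated Luciferin-ME at its Km (100uM) in 100mM KPO4. After 10 min compound preincubation, NADPH regeneration ran the reaction 60 min at room temperature. Luciferin was read by luminescence, normalized to 57 uM furafylline.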

[3] = Stat Signaling Pathway (AID 446; active means well fitted curve in either direction with a large enough effect, not every such curve was filed as active;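 further: ME-180 cervical cancer cells given 40 pM IL-6 alongside compound; SIE-controlled beta-lactamase reporter measured as 460/530 nm FRET emission ratio; on the % scale 0 is the no-effect control and ±100 the full control effect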); conditions: ME-180 SIE beta-lactamase reporter, IL-6 stimulated, 5 h
Method in brief: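 ME-180 SIE-bla cells; overnight plating; cpd + IL-6 40 pM, 5 h, 37 C; LiveBLAzer 2.5 h RT; 460/530 nm emission ratio. Normalized to 300 pM IL-6 and 125 nM JAK inhibitor controls.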

[4] = target: Glucocorticoid receptor (Homo sapiens) (UniProt P04150); assay: GR-GFP Redistribution (AID 450;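 active means compounds whose dose series gives a full or clear partial fitted curve of increased nuclear translocation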; further: potency means the concentration at half of the fitted maximal effect); conditions: U2OS GR-GFP nuclear translocation, laser cytometry, 2 h
Glucocorticoid receptor (Homo sapiens), sequence (P04150 whole entry, looked up): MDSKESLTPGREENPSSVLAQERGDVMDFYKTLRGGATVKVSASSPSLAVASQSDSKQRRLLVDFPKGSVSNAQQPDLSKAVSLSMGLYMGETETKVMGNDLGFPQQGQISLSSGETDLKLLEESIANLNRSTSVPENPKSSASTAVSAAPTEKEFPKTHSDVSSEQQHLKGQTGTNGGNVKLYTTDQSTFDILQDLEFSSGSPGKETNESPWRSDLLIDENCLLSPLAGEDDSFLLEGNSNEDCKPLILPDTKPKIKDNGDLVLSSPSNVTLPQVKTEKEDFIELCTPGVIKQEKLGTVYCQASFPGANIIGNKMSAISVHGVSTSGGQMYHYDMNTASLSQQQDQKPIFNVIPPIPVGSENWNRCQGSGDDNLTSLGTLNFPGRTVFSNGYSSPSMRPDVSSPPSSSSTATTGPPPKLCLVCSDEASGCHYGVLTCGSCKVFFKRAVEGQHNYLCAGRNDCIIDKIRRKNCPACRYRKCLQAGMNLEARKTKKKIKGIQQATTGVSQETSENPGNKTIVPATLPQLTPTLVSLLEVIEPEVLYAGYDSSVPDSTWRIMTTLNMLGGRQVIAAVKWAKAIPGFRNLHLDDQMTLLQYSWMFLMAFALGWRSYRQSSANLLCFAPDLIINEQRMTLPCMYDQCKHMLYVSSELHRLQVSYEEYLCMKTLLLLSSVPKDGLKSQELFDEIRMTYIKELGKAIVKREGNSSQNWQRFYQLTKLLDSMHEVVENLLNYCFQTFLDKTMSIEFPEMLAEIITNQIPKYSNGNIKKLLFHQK

[5] = target: Mitogen-activated protein kinase 10 (Mus musculus) (UniProt Q61831); assay: JNK3 AlphaScreen Assay (AID 530; active means well fitted curve in either direction with a large enough effect, not every such curve was filed as active;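 further: kinase came from lysate of stimulated human HepG2 cells; signal reports phosphorylation of biotinylated GST-cJun 1-79 at Ser73 with 10 µM ATP; on the % scale 0 is the no-effect control and ±100 the full control effect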)
Method in brief: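 JNK3 came from HepG2 lysates pre-activated with IL-1beta and TNF-alpha and phosphorylated biotinylated GST-cJun (1-79) at 10 uM ATP, pH 7.6, room temperature. Compounds were titrated. AlphaScreen signal used anti-phospho-cJun (Ser73) antibody.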

[6] = target: 3',5'-cyclic-AMP phosphodiesterase 4B (Homo sapiens) (UniProt Q07343); assay: qHTS Assay for Inhibitors of PDE-IV (AID 607; active means well fitted activation curve with a large enough effect in the main read-out, with a control signal flat, not every such curve was filed as active; further: % of control where 0% means no effect)
3',5'-cyclic-AMP phosphodiesterase 4B (Homo sapiens), sequence (Q07343 whole entry, looked up): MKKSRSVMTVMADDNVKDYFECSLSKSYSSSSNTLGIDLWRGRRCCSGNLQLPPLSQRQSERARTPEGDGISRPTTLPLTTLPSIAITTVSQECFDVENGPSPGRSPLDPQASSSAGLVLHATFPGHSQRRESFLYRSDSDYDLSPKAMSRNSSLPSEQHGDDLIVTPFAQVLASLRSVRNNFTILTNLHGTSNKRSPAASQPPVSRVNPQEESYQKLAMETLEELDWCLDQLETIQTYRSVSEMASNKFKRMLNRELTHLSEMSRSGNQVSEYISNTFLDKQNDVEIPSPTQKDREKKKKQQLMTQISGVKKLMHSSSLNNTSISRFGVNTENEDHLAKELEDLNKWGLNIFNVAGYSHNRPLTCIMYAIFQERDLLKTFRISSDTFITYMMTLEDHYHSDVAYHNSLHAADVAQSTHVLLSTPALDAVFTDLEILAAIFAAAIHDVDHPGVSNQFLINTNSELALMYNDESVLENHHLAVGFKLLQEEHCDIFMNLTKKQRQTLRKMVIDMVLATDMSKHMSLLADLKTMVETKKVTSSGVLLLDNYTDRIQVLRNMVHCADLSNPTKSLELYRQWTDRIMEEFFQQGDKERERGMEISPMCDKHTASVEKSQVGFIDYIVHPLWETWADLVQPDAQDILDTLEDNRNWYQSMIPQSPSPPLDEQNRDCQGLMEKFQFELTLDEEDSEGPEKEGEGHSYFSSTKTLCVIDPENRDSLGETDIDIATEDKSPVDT
Method in brief: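 ACTOne HEK293 cells carry a modified cAMP-gated CNG channel and express endogenous PDE4; plated 1000 cells/well, compounds up to 22.9 uM final. Membrane-potential dye fluorescence (ex 535/em 590) was read; parental cells received 10 uM forskolin + 100 uM RO 20-1724.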

[7] = target: Guanine nucleotide-binding protein G(i) subunit alpha-1 (Homo sapiens) (UniProt P63096); assay: qHTS Assay for Inhibitors of RGS12 GoLoco Motif Activity (Green Fluorophore) (AID 879);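 further: 0% = labeled peptide with Gαi1 and full inhibition = labeled peptide alone without protein; negative values mean loss of peptide binding seen as reduced polarization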
Guanine nucleotide-binding protein G(i) subunit alpha-1 (Homo sapiens), sequence (P63096 whole entry, looked up): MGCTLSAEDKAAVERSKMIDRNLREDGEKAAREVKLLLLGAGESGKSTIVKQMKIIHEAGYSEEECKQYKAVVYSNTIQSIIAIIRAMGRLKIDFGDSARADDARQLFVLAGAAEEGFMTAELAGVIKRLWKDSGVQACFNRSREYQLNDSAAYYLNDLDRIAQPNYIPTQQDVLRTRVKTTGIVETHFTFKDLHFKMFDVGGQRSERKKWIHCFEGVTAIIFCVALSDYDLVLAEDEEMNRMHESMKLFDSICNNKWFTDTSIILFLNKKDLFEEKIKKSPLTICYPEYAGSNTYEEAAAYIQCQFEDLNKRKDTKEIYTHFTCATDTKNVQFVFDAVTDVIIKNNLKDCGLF
Method in brief: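 Fluorescence polarization assay: 50 nM Gαi1 with 10 nM FITC-labeled RGS12 GoLoco peptide in 10 mM Tris pH 7.5, 150 mM NaCl, 0.1 mM GDP, 0.05% NP40, 10 min at room temperature with compound.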

[8] = target: Cytochrome P450 2C9 (Homo sapiens) (UniProt P11712); assay: qHTS Assay for Inhibitors and Substrates of Cytochrome P450 2C9 (AID 883); further: on the % scale 0 is the no-effect control and ±100 the full control effect; nearly all actives have a fitted effect of over 60% in size
Method in brief: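 CYP2C9 deoxyluciferin hydroxylation, 37C, 60 min with NADPH regeneration; 10nM enzyme, 100uM Luciferin-H (KM). Glo detection reagent stopped reaction; luminescence normalized to sulphaphenazole (57uM) full inhibition.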

[9] = target: Cytochrome P450 3A4 (Homo sapiens) (UniProt P08684); assay: qHTS Assay for Inhibitors and Substrates of Cytochrome P450 3A4 (AID 884); further: on the % scale 0 is the no-effect control and ±100 the full control effect; nearly all actives have a fitted effect of over 50% in size
Cytochrome P450 3A4 (Homo sapiens), sequence (P08684 whole entry, looked up): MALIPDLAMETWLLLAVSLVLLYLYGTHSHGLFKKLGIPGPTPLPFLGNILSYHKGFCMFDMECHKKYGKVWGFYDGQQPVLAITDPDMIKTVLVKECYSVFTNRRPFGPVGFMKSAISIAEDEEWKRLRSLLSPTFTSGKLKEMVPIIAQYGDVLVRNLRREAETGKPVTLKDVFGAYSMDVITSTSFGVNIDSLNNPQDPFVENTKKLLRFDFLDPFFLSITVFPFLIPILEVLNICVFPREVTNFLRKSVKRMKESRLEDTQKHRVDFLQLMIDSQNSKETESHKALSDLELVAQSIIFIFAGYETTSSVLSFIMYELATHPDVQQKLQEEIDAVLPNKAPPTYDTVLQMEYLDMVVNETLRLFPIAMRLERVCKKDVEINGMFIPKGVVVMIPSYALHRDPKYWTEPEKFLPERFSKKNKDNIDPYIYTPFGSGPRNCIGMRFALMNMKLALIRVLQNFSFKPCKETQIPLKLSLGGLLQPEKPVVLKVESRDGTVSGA
Method in brief: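 20 nM human CYP3A4 with 25 uM Luciferin-PPXE (at KM) in 200 mM KPO4, preincubated 10 min with compound; NADPH regeneration started a 60 min RT reaction. Luciferin detected by luminescence, normalized to 57 uM ketoconazole as full inhibition.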

[10] = target: Cytochrome P450 2D6 (Homo sapiens) (UniProt P10635); assay: qHTS Assay for Inhibitors and Substrates of Cytochrome P450 2D6 (AID 891);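 further: luciferin methyl ether substrate demethylated by CYP2D6 with NADPH regeneration; on the % scale 0 is the no-effect control and ±100 the full control effect; nearly all actives have a fitted effect of over 60% in size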
Method in brief: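 Human CYP2D6 (5 nM) with 30 uM Luciferin-ME EGE (at Km) in 100 mM KPO4, compound preincubated 10 min, then NADPH regeneration system for 60 min at room temperature. Luciferin read by luminescence; normalized to 1.43 uM quinidine.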

[11] = target: Cytochrome P450 2C19 (Homo sapiens) (UniProt P33261); assay: qHTS Assay for Inhibitors and Substrates of Cytochrome P450 2C19 (AID 899); further: on the % scale 0 is the no-effect control and ±100 the full control effect; nearly all actives have a fitted effect of over 60% in size
Method in brief: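 In 50mM KPO4, the reaction held 5nM enzyme and KM-level (10uM) Luciferin-H EGE; it ran 60 min at 37C after NADPH regeneration and a 10 min compound preincubation. Luminescence values were scaled to 57uM ketoconazole as complete inhibition.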

[12] = Confirmation and Secondary Assay for Modulators of Hemoglobin Beta Chain Splicing at IVS2 654 locus (AID 910);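 further: per-well total GFP intensity by laser scanning cytometry after 2-day treatment; % of control where 0% means no effect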
Method in brief: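 HeLa cells stably carrying EGFP interrupted by mutant beta-globin IVS2-654 intron (CMV-driven) were treated with compound for 2 days at 37C; corrected splicing was scored as total peak GFP intensity per well (488 nm excitation, 500-520 nm emission).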

[13] = Confirmation and Secondary Assay for Modulators of Hemoglobin Beta Chain Splicing at IVS2 705 locus (AID 930);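 further: HeLa cells stably expressing the EGFP-705 splicing reporter; GFP fluorescence per well restored by corrected splicing of the IVS2-705 intron in EGFP; % of control where 0% means no effect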
Method in brief: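 HeLa IVS2-705 EGFP reporter cells, 500/well, compound 2 d at 37C; correct splicing yields fluorescent EGFP. Control: 500 nM antisense PNA. Read-out: total peak GFP intensity.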

[14] = target: Pyruvate kinase (Leishmania mexicana) (UniProt Q27686); assay: qHTS Validation Assay for Inhibitors of Leishmania Mexicana Pyruvate Kinase (AID 945);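 further: 0% = DMSO only neutral control wells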
Pyruvate kinase (Leishmania mexicana), sequence (Q27686 2-499 E452W): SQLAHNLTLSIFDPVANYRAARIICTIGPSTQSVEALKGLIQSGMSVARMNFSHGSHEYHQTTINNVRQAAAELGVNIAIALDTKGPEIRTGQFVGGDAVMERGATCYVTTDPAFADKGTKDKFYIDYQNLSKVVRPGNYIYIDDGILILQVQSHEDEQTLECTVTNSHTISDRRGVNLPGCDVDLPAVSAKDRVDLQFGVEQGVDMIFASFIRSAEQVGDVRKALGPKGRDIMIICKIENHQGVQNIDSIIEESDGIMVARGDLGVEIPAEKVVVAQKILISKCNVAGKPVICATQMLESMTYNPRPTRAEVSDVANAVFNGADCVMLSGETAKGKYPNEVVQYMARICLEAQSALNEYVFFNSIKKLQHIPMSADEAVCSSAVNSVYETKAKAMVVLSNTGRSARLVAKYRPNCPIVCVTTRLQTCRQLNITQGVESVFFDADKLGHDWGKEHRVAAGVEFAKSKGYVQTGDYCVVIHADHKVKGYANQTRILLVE
Method in brief: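 Eight-point qHTS titrations; enzyme 0.2 nM LmPYK (E451W mutant); substrates 0.5 mM PEP, 0.1 mM ADP; 7 mM MgCl2; 1 h room temperature; PKLight luminescence normalized to neutral control.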

[15] = target: Alpha-galactosidase A (Homo sapiens) (UniProt P06280); assay: Counterscreen for Glucocerebrosidase Inhibitors: qHTS Assay for Human alpha-Galactosidase at pH 4.5 (AID 992); further: 0% is about no effect
Alpha-galactosidase A (Homo sapiens), sequence (P06280 whole entry, looked up): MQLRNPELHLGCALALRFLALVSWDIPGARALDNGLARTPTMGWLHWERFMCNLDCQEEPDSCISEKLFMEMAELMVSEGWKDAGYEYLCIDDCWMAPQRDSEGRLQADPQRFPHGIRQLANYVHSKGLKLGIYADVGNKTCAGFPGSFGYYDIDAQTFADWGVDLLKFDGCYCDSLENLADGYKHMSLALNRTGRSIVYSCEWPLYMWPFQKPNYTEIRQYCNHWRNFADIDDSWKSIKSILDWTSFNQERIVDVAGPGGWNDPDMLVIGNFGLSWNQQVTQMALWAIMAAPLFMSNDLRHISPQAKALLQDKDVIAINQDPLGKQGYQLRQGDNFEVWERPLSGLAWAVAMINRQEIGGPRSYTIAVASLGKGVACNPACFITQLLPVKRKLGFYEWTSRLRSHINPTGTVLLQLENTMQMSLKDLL
Method in brief: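 Enzyme at 2 nM final was combined with compound (0.7 nM to 77 uM) and 80 uM 4-methylumbelliferyl alpha-D-galactopyranoside in 50 mM citric acid, 0.005% Tween-20, pH 4.5. After 20 min at room temperature, fluorescence was read (Ex 365/Em 440 nm); AC50 came from Hill fits.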

[16] = target: alpha-glucosidase (Oryza sativa, rice) (UniProt Q653V4); assay: Counterscreen for Glucocerebrosidase Inhibitors: qHTS Assay for Rice alpha-Glucosidase at pH 5.0 (AID 997);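 further: 0% = full activity with enzyme and -100% = basal without enzyme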
Method in brief: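 Rice alpha-glucosidase (4 nM final) with 400 uM 4-methylumbelliferyl-alpha-D-glucopyranoside in citrate buffer pH 5.0, 20 min at room temperature, stopped at pH 10; fluorescence 365/440 nm, compounds 0.7 nM–77 uM, AC50 from Hill fits.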

[17] = qHTS Assay for Lipid Storage Modulators (AID 1519; calls by dose curve); conditions: Drosophila S3 cells, BODIPY lipid droplet/cell ratio, laser cytometry, cells loaded with oleic acid
Method in brief: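 Cells seeded at 5,000 per well were treated with compounds over a concentration series and loaded with oleic acid (400 uM, as added). Lipid droplet fluorescence (488 nm excitation, 500-530 nm channel) was read by laser-scanning cytometry and normalized to 20 uM Triacsin C.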

[18] = target: Ubiquitin carboxyl-terminal hydrolase 1 (Homo sapiens) (UniProt O94782); assay: Inhibitors of USP1/UAF1: Pilot qHTS (AID 504865);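 further: rhodamine fluorescence freed from ubiquitin-rhodamine substrate followed over time; top concentration of the series differs between compounds; on the % scale 0 is the no-effect control and ±100 the full control effect; nearly all actives have a fitted effect of over 35% in size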
Ubiquitin carboxyl-terminal hydrolase 1 (Homo sapiens), sequence (O94782 whole entry, looked up): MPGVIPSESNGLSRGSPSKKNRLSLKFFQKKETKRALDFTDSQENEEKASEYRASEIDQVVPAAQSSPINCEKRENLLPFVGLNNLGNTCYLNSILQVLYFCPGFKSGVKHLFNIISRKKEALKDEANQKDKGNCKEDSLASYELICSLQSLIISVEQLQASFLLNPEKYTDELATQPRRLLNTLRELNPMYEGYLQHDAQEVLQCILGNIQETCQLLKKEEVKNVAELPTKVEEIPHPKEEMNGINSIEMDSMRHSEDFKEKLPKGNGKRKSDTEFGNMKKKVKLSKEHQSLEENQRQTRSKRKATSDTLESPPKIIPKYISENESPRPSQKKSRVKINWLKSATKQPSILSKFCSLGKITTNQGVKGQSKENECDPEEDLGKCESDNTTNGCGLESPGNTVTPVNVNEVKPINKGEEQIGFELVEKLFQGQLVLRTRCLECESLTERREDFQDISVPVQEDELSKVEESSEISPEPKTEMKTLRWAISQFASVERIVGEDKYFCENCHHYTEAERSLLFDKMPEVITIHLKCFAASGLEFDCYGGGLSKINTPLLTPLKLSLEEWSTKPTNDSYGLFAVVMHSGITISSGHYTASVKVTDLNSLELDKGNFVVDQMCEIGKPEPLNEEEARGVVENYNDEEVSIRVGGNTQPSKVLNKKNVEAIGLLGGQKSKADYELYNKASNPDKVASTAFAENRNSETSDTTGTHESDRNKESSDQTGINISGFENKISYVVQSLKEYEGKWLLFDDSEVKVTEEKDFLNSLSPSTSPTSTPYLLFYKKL
Method in brief: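 Enzyme-free wells gave the negative control, while test wells held 1nM USP1/UAF1 preincubated with compound for 15 min at room temperature. Ub-Rho at 150nM final started the reaction, and fluorescence at 480/540 nm was recorded kinetically.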

[19] = target: DNA dC->dU-editing enzyme APOBEC-3G (Homo sapiens) (UniProt Q9HC16); assay: qHTS for inhibitors of Vif-A3G interactions: Validation (AID 588379); further: 0% is about no effect
DNA dC->dU-editing enzyme APOBEC-3G (Homo sapiens), sequence (Q9HC16 whole entry, looked up): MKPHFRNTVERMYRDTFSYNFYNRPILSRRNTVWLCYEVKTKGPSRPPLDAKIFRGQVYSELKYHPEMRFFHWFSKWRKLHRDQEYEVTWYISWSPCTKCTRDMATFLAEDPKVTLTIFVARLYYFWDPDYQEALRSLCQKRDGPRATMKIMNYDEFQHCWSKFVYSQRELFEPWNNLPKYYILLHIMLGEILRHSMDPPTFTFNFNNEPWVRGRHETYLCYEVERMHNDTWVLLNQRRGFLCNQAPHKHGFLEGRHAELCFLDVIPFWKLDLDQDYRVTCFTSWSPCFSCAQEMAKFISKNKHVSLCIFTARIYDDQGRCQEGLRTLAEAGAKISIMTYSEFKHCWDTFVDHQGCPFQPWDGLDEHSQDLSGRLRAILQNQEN
Method in brief: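 HeLa cells stably expressing Vif and A3G-eYFP, 700 cells/well, incubated overnight at 37 deg C, then exposed to compound overnight at 37 deg C. Inhibition of Vif-mediated degradation read as increased yellow fluorescence (Ex 488/Em 500-530) by laser-scanning cytometry.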

[20] = system: Zika virus NS2B-NS3 protease; assay: Primary screen GU AMC qHTS for Zika virus inhibitors (AID 1347154);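 further: 0% = no-inhibitor control and -100% = no-enzyme control; nearly all actives have a fitted effect of over 70% in size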
Method in brief: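 Unlinked Zika NS2B hydrophilic domain/NS3 protease domain noncovalent complex (25 nM final) in 10 mM Tris-HCl pH 8.0, 0.01% Tween 20, with AMC peptide substrate. Fluorescence (ex 340, em 450 nm) change over 15 min, room temperature; percent inhibition fitted to 4-parameter Hill equation.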

[21] = Primary qHTS for small molecule stabilizers of the endoplasmic reticulum resident proteome: Secreted ER Calcium Modulated Protein (SERCaMP) assay (AID 1508630); further: on the % scale 0 is the no-effect control and ±100 the full control effect
Method in brief: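 GLuc-SERCaMP-expressing SH-SY5Y cells, pretreated 16 h with compound, are challenged with thapsigargin to empty ER calcium stores; after 4 h, coelenterazine is added directly to the medium and luminescence is imaged.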

O=C1CC[C@H](N2C(=O)c3ccccc3C2=O)C(=O)N1
5.6% and -23.7%: max response ([17]; measured here: lipid channel max response)
inactive: activity change, negative = inhibition ([1]; at 17.2 µM (top of the series)) 0.427% | activity change, negative = inhibition ([1]; at 38 µM (top of the series)) -0.244% | Potency [2] | activity, negative = inhibition ([3]; at 17.2 µM (top of the series)) 3.42% | activity, negative = inhibition ([3]; at 38 µM (top of the series)) -18.4% | Potency [4] > 46 µM and > 20.6 µM | Potency [5] | Potency [6] | outcome [7] | Potency [8] | Potency [9] | Potency [10] | Potency [11] | outcome [12] | outcome [13] | Potency [14] | outcome [15] | outcome [16] | activity change, negative = inhibition ([17]; at 25.7 µM (top of the series)) -1.97% | activity change, negative = inhibition ([17]; at 57.5 µM (top of the series)) -4.08% | Potency [18] | Potency [19] | Potency [20] | Potency [21]
11% and -21.2%: max response ([17]; measured here: cell count channel max response)

CCCCC(C)(O)C/C=C/[C@H]1[C@H](O)CC(=O)[C@@H]1CCCCCCC(=O)O (stereo partly drawn)
inactive: activity change, negative = inhibition [20] 14% [at 6.83 µM] | activity change, negative = inhibition [21] -15.4% [at 3.88 µM]
